Measurements reported in PubChem BioAssay (NCI).
Compounds without any hit were thinned out: in the full panel of roughly 83,000, 20% have a hit.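 Method: cells in 96-well plates; compound added at one concentration; 48 h incubation; percent growth measured; values under 10 scored active.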 Unmarked numbers belong to inactive results. Active and inactive are the calls of the source.

The molecules below were run on HL-60(TB) leukemia (assay: NCI-60 one-dose screen, 48 h (100 = growth as untreated, 0 = no growth, -100 = all killed)). Details: 10 µM unless noted.

SMILES | growth
COc1cccc(-c2nc3sccn3c2-c2ccnc(NCCNS(=O)(=O)c3c(Cl)cccc3Cl)c2)c1 | 25.9%
Cc1cc(Cl)ccc1Nc1nc(C(F)(F)F)ccc1C(=O)N/N=C/c1ccccc1Cl | 12.5%
[2H]c1nc(=Nc2cc(NC(=O)C=C)c(N(C)CCN(C)C)cc2OC)[nH]c(-c2cn(C([2H])([2H])[2H])c3ccccc23)c1[2H] | -37.8% (active)
N#CCc1csc(Cc2ccccc2)n1 | 95.7%
C[C@@H]1COCCN1c1cc(C2([S@](C)(=N)=O)CC2)nc(-c2ccnc3[nH]ccc23)n1 | -9.62% (active)
O=[N+]([O-])c1ccc(Sc2nc(Cl)nc(NC3CCCC3)n2)cc1 | -26% [100 µM] (active)
COc1ccc(-c2cc(Nc3ccnc(N4CCOCC4)n3)on2)cc1 | -29.9% (active)
O=C(Nc1cccc(N=Cc2c(O)ccc3ccccc23)c1)c1ccccc1 | 109%
CCOC(=O)c1sc(-c2ccc(OS(=O)(=O)c3ccc(C(C)(C)C)cc3)c(C=O)c2)nc1C | 21.3%
O=c1c(/C=C/c2c(O)ccc3ccccc23)nnc2sc(-c3cccc([N+](=O)[O-])c3)nn12 | 11.2%
CNCc1cccc2c1OCCOCCOCCNS(=O)(=O)c1ccc(cc1)-c1cnc(N)c(n1)C(=O)N2 | -10.8% (active)
O=[N+]([O-])c1cccc(N=Cc2ccc3c(c2)OCO3)c1 | 98.5%
c1ccc(-c2n(Cc3ccc4ccccc4n3)cc[n+]2Cc2ccc3ccccc3c2)cc1 | -54.3% (active)
